21 compounds from PubChem BioAssay (NCATS) can be followed below.

Test [1] addresses Glutathione peroxidase 1 (Homo sapiens) (UniProt P07203). Description: Primary qHTS Assay for Inhibitors of Recombinant Selenoprotein Glutathione Peroxidase 1 (GPX1) (AID 1845191). Note: nearly all actives have a fitted effect of over 65% in size. The method, boiled down: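 GPX1 10 nM, GR 100 nM, GSH 1 mM, NADPH 0.5 mM, CHP 0.5 mM (final). 30-min cpd preincubation, RT. Ex340/Em450 read t=0, t=15 min.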
Background: qHTS replaces the single test concentration by a dilution series.

Test [2] deals with Phospholipid hydroperoxide glutathione peroxidase GPX4 (Homo sapiens) (UniProt P36969). Put plainly: Primary qHTS Assay for Inhibitors of Recombinant Selenoprotein Glutathione Peroxidase 4 (GPX4) (AID 1845192). Note: nearly all actives have a fitted effect of over 65% in size. The method, boiled down: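 qHTS, GR-coupled: GPX4 200 nM + cpd 30 min RT → GSH 1 mM, NADPH 0.5 mM, GR 100 nM → CHP 0.5 mM start; fluor 340/450 at t0 and t15 min; no-enzyme wells as control.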
Chain of Phospholipid hydroperoxide glutathione peroxidase GPX4 (Homo sapiens) (P36969 whole entry, looked up): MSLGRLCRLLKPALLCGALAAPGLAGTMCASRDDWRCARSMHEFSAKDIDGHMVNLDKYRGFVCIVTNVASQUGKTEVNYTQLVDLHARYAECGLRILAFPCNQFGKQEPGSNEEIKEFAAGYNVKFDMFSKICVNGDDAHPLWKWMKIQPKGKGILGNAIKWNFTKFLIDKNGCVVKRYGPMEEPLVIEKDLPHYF

The target in test [3] is Luciferin 4-monooxygenase (Photinus pyralis) (UniProt P08659). Put plainly: Primary firefly luciferase (FLuc) qHTS assay for identification of artifact compounds. (AID 1845220). Note: nearly all actives have a fitted effect of over 60% in size. In a few lines:
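qHTS, 15 min compound preincubation with substrate (10 uM luciferin, 10 uM ATP) at RT, then 10 nM FLuc; 5 min; luminescence; % inhibition vs no-enzyme/DMSO controls, 4-parameter Hill fit.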

A short description of test [4]: Primary fluorescence-based thiol-reactive (MSTI) qHTS assay for identification of artifact compounds. (AID 1845221). Note: nearly all actives have a fitted effect of over 65% in size. Note: potency is the fitted concentration of half-maximal effect. The method, boiled down:
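Thiol-reactive compounds detected by quenching of 4 uM MSTI fluorescence (525/598 nm) after 1 h room-temperature dark incubation in PBS pH 7.4, 2% DMSO. qHTS titration; percent inhibition Hill-fitted against Acetyl-MSTI/MSTI controls.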

The subject of test [5] is Nanoluciferase (engineered Oplophorus gracilirostris luciferase). Put plainly: Primary Nanoluciferase (NLuc) qHTS assay for identification of artifact compounds. (AID 1845222). Note: series mostly up to about 54 µM. In a few lines:
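Luminescence read-out of secreted NLuc in S16 cell conditioned medium (1:55); compounds tested with 15 min RT preincubation, then Nano-Glo substrate 1:100, 5 min. % inhibition vs no-enzyme and DMSO controls, 4-parameter Hill fit.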

A short description of test [6]: Primary redox qHTS assay for identification of artifact compounds. (AID 1845223). In a few lines: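 Redox-cycling detection via DTT (250 uM final) oxidation coupled to Amplex Red (25 uM)/HRP (250 mU/mL) in HBSS. 15 min preincubation plus 30 min after DTT, room temperature. Ex/Em 525/598 nm; 4-parameter Hill fit against DMSO and 10 uM DA3003.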

Unmarked numbers belong to inactive results. Results filed as inconclusive are left out. The source made the active and inactive calls. Calls come from the whole dose curve; as a rule, active = well fitted curve in the direction sought with a large enough effect; inconclusive = small, poorly fitted or top-dose-only effect, or another doubt; inactive = no such curve, though single readings can be large; an effect the other way counts as inactive or inconclusive.

Chain of Glutathione peroxidase 1 (Homo sapiens) (P07203 whole entry, looked up): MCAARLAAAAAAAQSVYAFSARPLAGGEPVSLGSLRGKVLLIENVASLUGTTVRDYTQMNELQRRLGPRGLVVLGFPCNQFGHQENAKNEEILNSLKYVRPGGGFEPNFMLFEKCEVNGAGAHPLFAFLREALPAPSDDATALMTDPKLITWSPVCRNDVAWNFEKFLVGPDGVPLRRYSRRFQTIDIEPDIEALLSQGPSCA

As to `CCNc1nc(Nc2cc(F)c(C(=O)N3CCOCC3)cc2OC)ncc1C(F)(F)F`, the Potency entry in test [1], in test [2], in test [3], in test [4], in test [5] and in test [6] was “inactive” each time.
Turning to `CC(C)n1nc(C#Cc2ccccc2)c2c(N)ncnc21`, the Potency entry in test [1], in test [2], in test [3], in test [4], in test [5] and in test [6] was “inactive” each time.
As to `Nc1nccc(-c2c(-c3ccc(F)cc3)ncn2C2CCCCC2)n1`, the Potency entry in test [1], in test [2], in test [3], in test [4], in test [5] and in test [6] was “inactive” each time.
On to `CN1CCN(C(=O)CN[C@@H]2C[C@H]2c2ccc(OCc3ccccc3)cc2)CC1`, for which the Potency entry in test [1], in test [2], in test [3], in test [4], in test [5] and in test [6] was “inactive” throughout.
As to `O=c1cc(N2CCOCC2)nc2c3ccccc3ccn12`, the Potency entry in test [1], in test [2], in test [3], in test [4], in test [5] and in test [6] was “inactive” each time.
Turning to `CS(=O)(=O)Nc1ccc2oc3c(OC(F)F)ccc(C(=O)Nc4c(Cl)cncc4Cl)c3c2c1`, the Potency result in test [1], in test [2], in test [3], in test [4], in test [5] and in test [6] was “inactive” each time.
`Cc1cccc(CC(=O)N2CCc3c2ccc(-c2cn(C)c4ncnc(N)c24)c3F)n1`: the Potency result in test [1], in test [2], in test [3], in test [4], in test [5] and in test [6] was “inactive” each time.
Take `C[C@@H]1C[C@H]2O[C@@]3(O[C@@H]2C(C)(C)O)C(O)[C@@]2(C)C4CCC5C(C)(C)[C@@H](O[C@H]6OC[C@H](O)[C@@H](O)[C@@H]6O)CC[C@@]56C[C@@]46CC[C@]2(C)C13` (stereo partly specified): the Potency result in test [1], in test [2], in test [3], in test [4], in test [5] and in test [6] was “inactive” in each case.
As for `O=C(CN1C2=NCCN2c2ccccc21)c1ccc(-c2ccccc2)cc1`, the Potency result in test [1], in test [2], in test [3], in test [4], in test [5] and in test [6] was “inactive” each time.
Regarding `COC1=CC(=O)O/C1=C(/OC)[C@@H]1O[C@H]1c1ccccc1`, the Potency result in test [1], in test [2], in test [3], in test [4], in test [5] and in test [6] was “inactive” in each case.
For `CC(C)S(=O)(=O)Nc1ccc(F)c(C(=O)c2c[nH]c3ncc(-c4cccnc4)cc23)c1F`, the Potency entry in test [1], in test [2], in test [3], in test [4], in test [5] and in test [6] was “inactive” each time.
`C/C=C(\C)C(=O)O[C@H]1C=C(CO)C(=O)[C@H](OC(C)=O)[C@H]1C(C)C`: the Potency entry in test [1], in test [2], in test [3], in test [4], in test [5] and in test [6] was “inactive” throughout.
Take `CC(C)CCNC(=O)[C@H](CC(C)C)NC(=O)[C@H]1O[C@@H]1C(=O)O`: the Potency result in test [1], in test [2], in test [3], in test [4], in test [5] and in test [6] was “inactive” each time.
On to `CCCC(Nc1nc(-c2ccc(NC(=O)NCC)c(OC)c2)ncc1C)c1cccnc1` (stereo unspecified), for which the Potency entry in test [1], in test [2], in test [3], in test [4], in test [5] and in test [6] was “inactive” each time.
As for `COc1cc2c(Nc3cc(F)c(Cl)c(Cl)c3)ncnc2cc1OCC1CCCN(C)CCC1`, the Potency result in test [1], in test [2], in test [3], in test [4], in test [5] and in test [6] was “inactive” in each case.
On to `O=S(=O)(c1ccc(Cl)cc1)N1CCN(c2ccnc3cc(Cl)ccc23)CC1`, for which the Potency result in test [1], in test [2], in test [3], in test [4], in test [5] and in test [6] was “inactive” each time.
As to `C/C(=C\CO[C@@H]1O[C@H](CO[C@H]2OC[C@](O)(CO)[C@H]2O)[C@@H](O)[C@H](O)[C@H]1O)C(C)(C)O`, the Potency entry in test [1], in test [2], in test [3], in test [4], in test [5] and in test [6] was “inactive” each time.
In the case of `CCCCNc1ncc(-c2ccc(CN3CCOCC3)cn2)c(NC2CCC(O)CC2)n1` (stereo unspecified), the Potency entry in test [1], in test [2], in test [3], in test [4], in test [5] and in test [6] was “inactive” throughout.
Regarding `Fc1ccc(-c2nc(C3CCNCC3)sc2-c2ccnc(NC3CC3)n2)cc1`, the Potency result in test [1], in test [2], in test [3], in test [4], in test [5] and in test [6] was “inactive” throughout.
As to `CCOC(=O)N1CCC(N2CCC[C@@H](NC(=O)c3ccccc3C)C2)CC1`, the Potency result in test [1], in test [2], in test [3], in test [4], in test [5] and in test [6] was “inactive” each time.
With `Cc1[nH]c2ccccc2c1CCNC(=O)c1cccs1`, the Potency entry in test [1], in test [2], in test [3], in test [5] and in test [6] was “inactive” throughout. Also, in test [4], the Potency is 8.44 µM (active).
